Data taken from PubChem BioAssay AID1159580 (chemical genetic matrix, 2015).
Values joined by “and” are separate entries in the source; they are usually repeats but may differ in a detail not shown here. Equal entries are not always repeated. Hit rate of the full screen: of about 5,500 compounds, about 2,000 (36%) were called active. About 18% were inconclusive and are not listed. No stated cut-off is given here; in the data, active means normalized growth mostly below about 0.91 (no sharp cut-off); inconclusive means no clear call, values can overlap the other calls; inactive means mostly above about 0.92. The list shows a part of the results.

Experiment: chemical genetic growth profiling, strain panel (AID 1159580);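 further: tested at 20 µM; growth read once vehicle control cultures reached saturation at 30 °C; 1 = growth at the plate median or of vehicle wells; lower values mean less growth of the strain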
Conditions: S. cerevisiae deletion strains, growth OD

Measured: normalized growth

COc1ccc(C(Cl)=C(c2ccc(OC)cc2)c2ccc(OC)cc2)cc1
inactive: locus YAL021C, strain ccr4, active compounds read low 1.04 | locus YAL026C, strain drs2, active compounds read low 1.03 | locus YAL030W, strain snc1, active compounds read low 1.03 | locus YBL061C, strain skt5, active compounds read low 0.992 | locus YBR009C, strain hhf1, active compounds read low 1.01 | locus YBR021W, strain FUR4, active compounds read low 0.994 | locus YBR023C, strain chs3, active compounds read low 0.993 | locus YBR171W, strain sec66, active compounds read low 1.03 | locus YBR229C, strain ROT2, active compounds read low 1.01 | locus YBR231C, strain swc5, active compounds read low 1.03 | locus YBR279W, strain paf1, active compounds read low 0.984 | locus YCL011C, strain gbp2, active compounds read low 1.02 | locus YCL016C, strain dcc1, active compounds read low 0.985 | locus YCL029C, strain bik1, active compounds read low 1.01 | locus YCL061C, strain MRC1, active compounds read low 1.03 | locus YCL069W, strain vba3, active compounds read low 1.03 | locus YCR088W, strain abp1, active compounds read low 1.02 | locus YDL005C, strain med2, active compounds read low 1.03 | locus YDL035C, strain GPR1, active compounds read low 0.989 | locus YDL040C, strain nat1, active compounds read low 1.03 | locus YDL074C, strain BRE1, active compounds read low 1.03 | locus YDL101C, strain DUN1, active compounds read low 1.03 | locus YDL134C, strain PPH21, active compounds read low 0.981 | locus YDL185W, strain tfp1, active compounds read low 1.01 | locus YDL192W, strain arf1, active compounds read low 1.02 | locus YDR001C, strain nth1, active compounds read low 1.02 | locus YDR069C, strain doa4, active compounds read low 0.993 | locus YDR101C, strain arx1, active compounds read low 0.997 | locus YDR137W, strain rgp1, active compounds read low 0.97 | locus YDR150W, strain NUM1, active compounds read low 1.01 | locus YDR159W, strain sac3, active compounds read low 1.01 | locus YDR162C, strain NBP2, active compounds read low 1 | locus YDR195W, strain ref2 1.06 | locus YDR297W, strain sur2, active compounds read low 1.02 | locus YDR318W, strain mcm21, active compounds read low 1.01 | locus YDR334W, strain swr1, active compounds read low 1.04 | locus YDR335W, strain msn5, active compounds read low 1 | locus YDR388W, active compounds read low 1.03 | locus YDR392W, strain spt3, active compounds read low 1 | locus YDR502C, strain sam2, active compounds read low 1.01 | locus YEL003W, strain gim4, active compounds read low 1.03 | locus YEL037C, strain rad23, active compounds read low 1.03 | locus YEL061C, strain CIN8 (second series), active compounds read low 1.06 | locus YEL061C, strain CIN8, active compounds read low 1.01 | locus YER015W, strain faa2, active compounds read low 1.03 | locus YER016W, strain bim1, active compounds read low 0.971 | locus YER110C, active compounds read low 1.03 | locus YER111C, strain swi4, active compounds read low 1.03 | locus YER155C, strain BEM2 (second series), active compounds read low 1.03 | locus YER155C, strain BEM2, active compounds read low 1.02 | locus YER167W, strain BCK2, active compounds read low 1.01 | locus YFR010W, strain ubp6, active compounds read low 1.02 | locus YGL078C, strain dbp3, active compounds read low 1.01 | locus YGL086W, strain mad1, active compounds read low 0.998 | locus YGL167C, strain pmr1, active compounds read low 1.01 | locus YGL173C, strain kem1, active compounds read low 1.03 | locus YGL227W, strain vid30, active compounds read low 1.02 | locus YGL240W, strain doc1, active compounds read low 1.05 | locus YGL248W, strain PDE1, active compounds read low 1.03 | locus YGL253W, strain hxk2, active compounds read low 0.999 | locus YGR135W, strain pre9, active compounds read low 1.04 | locus YGR252W, strain gcn5, active compounds read low 1.04 | locus YHR013C, strain ard1, active compounds read low 1.04 | locus YHR027C, strain rpn1, active compounds read low 0.989 | locus YHR030C, strain SLT2, active compounds read low 1.01 and 0.939 | locus YHR079C, strain IRE1 (second series), active compounds read low 1.02 | locus YHR079C, strain IRE1, active compounds read low 0.963 | locus YHR094C, strain hxt1, active compounds read low 1.03 | locus YHR129C, strain ARP1, active compounds read low 1.02 | locus YHR142W, strain chs7, active compounds read low 1.06 | locus YHR200W, strain rpn10, active compounds read low 1.02 | locus YIL066C, strain RNR3, active compounds read low 1 | locus YIL073C, strain SPO22, active compounds read low 1.03 | locus YIL125W, strain kgd1, active compounds read low 1.01 | locus YIR030C, strain dcg1, active compounds read low 1.02 | locus YJL092W, strain hpr5, active compounds read low 1.02 | locus YJL095W, strain BCK1 (second series), active compounds read low 1.03 | locus YJL095W, strain BCK1, active compounds read low 1.06 and 0.963 | locus YJL115W, strain asf1, active compounds read low 1.02 | locus YJL129C, strain trk1, active compounds read low 1.04 | locus YJL134W, strain LCB3, active compounds read low 1.01 | locus YJL154C, strain vps35, active compounds read low 1.03 | locus YJL164C, strain tpk1, active compounds read low 1.01 | locus YJL166W, strain qcr8, active compounds read low 1.04 | locus YJL168C, strain set2, active compounds read low 1.03 | locus YJL187C, strain SWE1 (second series), active compounds read low 1.04 | locus YJR043C, strain POL32, active compounds read low 0.999 | locus YJR066W, strain TOR1, active compounds read low 0.965 | locus YJR075W, strain HOC1, active compounds read low 1.03
